Data on nine molecules can be found in PubChem BioAssay (Tox21).

Structures are written as SMILES. Inconclusive results are not listed. A number with no mark means an inactive call. The source made the active and inactive calls. Unless noted, calls come from the whole dose curve; as a rule, active = well fitted curve in the direction sought with a large enough effect in the repeat runs; inconclusive = weak or mixed curves; inactive = no such curve, though single readings can be large; an effect the other way counts as inactive or inconclusive.

Experiment [1] in a line: qHTS assay to identify small molecule agonists of the peroxisome proliferator-activated receptor delta (PPARd) signaling pathway - cell viability counter screen (AID 743211). Note: nearly all actives have a fitted effect of over 55% in size. Note: potency is the fitted concentration of half-maximal effect. In a few lines:
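HEK293H PPARd-bla, 3000 cells/well; 5 h preincubation 37C/5% CO2; cpd in DMSO, 17 h 37C; B/G FRET substrate 2 h RT; CellTiter-Glo 30 min RT, luminescence.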
In general terms: qHTS replaces the single test concentration by a dilution series.

Experiment [2] can be described thus: qHTS assay to identify small molecule antagonists of the peroxisome proliferator-activated receptor delta (PPARd) signaling pathway - cell viability counter screen (AID 743213). Note: nearly all actives have a fitted effect of over 50% in size. Note: potency is the fitted concentration of half-maximal effect. In a few lines:
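PPARd-bla HEK293H cells were treated with compounds plus agonist L165041 (300 nM final) for 17 h at 37 C. Viability was then read in the same wells by CellTiter-Glo luminescence after 30 min at room temperature.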

Experiment [3] in a line: qHTS assay to identify small molecule agonists of the farnesoid-X-receptor (FXR) signaling pathway - cell viability counter screen (AID 743218). Note: nearly all actives have a fitted effect of over 45% in size. Note: potency is the fitted concentration of half-maximal effect. In a few lines: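 Viability counter screen in the same wells: CellTiter-Glo luminescence, 30 min room-temperature incubation, measured after the beta-lactamase read. Cells were GeneBLAzer FXR-UAS-bla HEK 293T, compound-treated 16 h at 37C.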

Experiment [4] in a line: qHTS assay to identify small molecule antagonists of the farnesoid-X-receptor (FXR) signaling pathway - cell viability counter screen (AID 743221; active = well fitted cell-killing curve with a large enough effect in the repeat runs, not every such curve was filed as active; note: nearly all actives have a fitted effect of over 50% in size; note: potency is the fitted concentration of half-maximal effect). In a few lines: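 Luminescence from CellTiter-Glo measures cytotoxicity in GeneBLAzer FXR-UAS-bla HEK 293T cells. Cells were exposed to compounds with 50 uM chenodeoxycholic acid (final) for 16 h at 37 C, in wells also used for the reporter readout.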

Experiment [5] in a line: qHTS assay to identify small molecule agonists of the vitamin D receptor (VDR) signaling pathway - cell viability counter screen (AID 743224). Note: nearly all actives have a fitted effect of over 50% in size. Note: potency is the fitted concentration of half-maximal effect. The gist of the method: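 Counter screen run in the same wells as the VDR-bla reporter assay: CellTiter-Glo luminescence, 30 min at room temperature, after 16 h compound treatment at 37C of cells pre-plated for 4 h.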
Experiment [6] in a line: qHTS assay to identify small molecule antagonists of the vitamin D receptor (VDR) signaling pathway - cell viability counter screen (AID 743225). Note: nearly all actives have a fitted effect of over 50% in size. Note: potency is the fitted concentration of half-maximal effect. In a few lines:
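Read-out: CellTiter-Glo luminescence measured 30 min after reagent addition at room temperature. Cells were VDR-bla HEK 293T exposed 16 h at 37C, 5% CO2, to compound with 3 nM final calcitriol agonist.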

Experiment [7] can be described thus: qHTS assay to identify small molecule agonists of the endoplasmic reticulum stress response signaling pathway (AID 1159516; active = well fitted activation curve with a large enough effect in the signal ratio in the repeat runs, not every such curve was filed as active; the % refers to the signal ratio; note: % is set by controls: 0 for no effect and ±100 for the full control effect). In a few lines:
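Ratiometric FRET readout (405 nm excitation; 460 and 530 nm emission) of a beta-lactamase gene driven by the ER stress response element, after 2 hr substrate loading. HeLa ESRE-bla cells were seeded overnight and treated with compounds for only 5 hr at 37 C.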

Experiment [8] is described as follows: qHTS assay to identify small molecule agonists of the endoplasmic reticulum stress response signaling pathway - cell viability counter screen (AID 1159517; calls by dose curve; note: nearly all actives have a fitted effect of over 50% in size; note: potency is the fitted concentration of half-maximal effect). In a few lines: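 In parallel with the ESRE reporter read, cytotoxicity was scored by CellTiter-Glo luminescence (30 min, room temperature) on HeLa ESRE-bla cells dosed for 5 hr.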
Experiment [9] has as its target Nuclear receptor ROR-gamma (Homo sapiens) (UniProt P51449). Put plainly: qHTS assay to identify small molecule antagonists of the retinoid-related orphan receptor gamma (ROR-gamma) signaling pathway (AID 1159521; note: nearly all actives have a fitted effect of over 50% in size; note: potency is the fitted concentration of half-maximal effect). In a few lines: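 CHO Tet-on RORγ, RORE-luc reporter. Cpd 2 h pre-incubation, then dox hyclate 1 uM final, 16 h, 37 C/5% CO2. ONE-Glo luminescence; decrease = antagonist.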

A short description of experiment [10]: qHTS assay to identify small molecule agonists of the RXR signaling pathway - cell viability counter screen (AID 1159529). Note: nearly all actives have a fitted effect of over 50% in size. Note: potency is the fitted concentration of half-maximal effect. The gist of the method: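 HEK 293T RXRa-bla cells, 2% CS-FBS; 5 h settle; cpd 16 h 37 C, 5% CO2; CellTiter-Glo 30 min RT, luminescence. Tetraoctyl ammonium bromide as positive control.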
Experiment [11] has as its target Vitamin D3 receptor (Homo sapiens) (UniProt P11473). Put plainly: qHTS assay to identify small molecule antagonists of the vitamin D receptor (VDR) signaling pathway (AID 743223; active = well fitted inhibition curve with a large enough effect in the signal ratio in the repeat runs, not every such curve was filed as active; the % refers to the signal ratio; note: potency is the fitted concentration of half-maximal effect). The gist of the method:
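Antagonist mode uses 1alpha,25-dihydroxyvitamin D3 at 3 nM final as stimulus. VDR-bla cells receive compounds in DMSO, incubate 16 h at 37C, then a beta-lactamase FRET substrate for 2 h at room temperature before fluorescence measurement.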

A short description of experiment [12]: qHTS assay to identify small molecule antagonists of the retinoid-related orphan receptor gamma (ROR-gamma) signaling pathway - cell viability counter screen (AID 1159520). In a few lines:
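Tet-on ROR gamma CHO cells were given compounds for 2 hr, then doxycycline hyclate at 1 uM final, and incubated 16 hr at 37 C. Viability was measured as ATP content by CellTiter-Glo luminescence.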

The nature of experiment [13]: qHTS assay to identify small molecule agonists of the AP-1 signaling pathway - cell viability counter screen (AID 1159525; calls by dose curve; note: nearly all actives have a fitted effect of over 55% in size; note: potency is the fitted concentration of half-maximal effect). The gist of the method:
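Same-well cytotoxicity counter screen of the Tox21 10K library in ME-180 cells. The readout is ATP-dependent luminescence after 5 h compound treatment. Data are normalised to DMSO and tetra n-octyl ammonium bromide controls.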

Experiment [14] has as its target Bile acid receptor (Homo sapiens) (UniProt Q96RI1). Put plainly: qHTS assay to identify small molecule agonists of the farnesoid-X-receptor (FXR) signaling pathway (AID 743220; active = well fitted activation curve with a large enough effect in the signal ratio in the repeat runs, not every such curve was filed as active; the % refers to the signal ratio; note: % is set by controls: 0 for no effect and ±100 for the full control effect). In a few lines:
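FXR-UAS-bla HEK 293T cells carrying a UAS-driven beta-lactamase reporter were plated for 5 h at 37C/5% CO2, then exposed to DMSO-dissolved Tox21 10K compounds for 16 h at 37C. A LiveBLAzer B/G FRET substrate was loaded for 2 h at room temperature before fluorescence reading.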

Experiment [15] has as its target Vitamin D3 receptor (Homo sapiens) (UniProt P11473). Put plainly: qHTS assay to identify small molecule agonists of the vitamin D receptor (VDR) signaling pathway (AID 743222; calls by dose curve; note: % is set by controls: 0 for no effect and ±100 for the full control effect). In a few lines:
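Agonist mode, beta-lactamase reporter: fluorescence from LiveBLAzer B/G FRET substrate (2 h, room temperature) read after 16 h compound treatment at 37 C of VDR-bla cells, which were pre-incubated 4 h after seeding.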

In experiment [16] the target is Peroxisome proliferator-activated receptor delta (Homo sapiens) (UniProt Q03181). Put plainly: qHTS assay to identify small molecule agonists of the peroxisome proliferator-activated receptor delta (PPARd) signaling pathway (AID 743212; calls by dose curve; note: % is set by controls: 0 for no effect and ±100 for the full control effect). The gist of the method: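 Tox21 library screened in GeneBLAzer PPARd UAS-bla HEK293H cells. After compound treatment at 37 C, a FRET-based beta-lactamase substrate was applied for 2 h and fluorescence recorded.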

Experiment [17] shares this target. Put plainly: qHTS assay to identify small molecule antagonists of the peroxisome proliferator-activated receptor delta (PPARd) signaling pathway (AID 743215; active = well fitted inhibition curve with a large enough effect in the signal ratio in the repeat runs, not every such curve was filed as active; the % refers to the signal ratio). The gist of the method: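 Agonist L165041 (300 nM final) added with compound to PPARd-bla HEK293H UAS-bla reporter cells; 17 h incubation at 37 C. Read-out: LiveBLAzer FRET substrate, 2 h at room temperature, fluorescence intensity.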

A short description of experiment [18]: qHTS assay to identify small molecule agonists of the AP-1 signaling pathway (AID 1159526; calls by dose curve; note: % is set by controls: 0 for no effect and ±100 for the full control effect).
Experiment [19] deals with Retinoic acid receptor RXR-alpha (Homo sapiens) (UniProt P19793). Put plainly: qHTS assay to identify small molecule agonists of the RXR signaling pathway (AID 1159527; calls by dose curve; note: % is set by controls: 0 for no effect and ±100 for the full control effect; nearly all actives have a fitted effect of over 35% in size). In a few lines: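 Read-out: beta-lactamase FRET ratio (405 nm excitation, 460 and 530 nm emission) after 2 hr substrate loading at room temperature. Cells were RXR-alpha-UAS-bla HEK 293T treated with compounds for 16 hr in 2% charcoal-stripped FBS medium.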

The target of experiment [20] is Bile acid receptor (Homo sapiens) (UniProt Q96RI1). The experiment can be described thus: qHTS assay to identify small molecule antagonists of the farnesoid-X-receptor (FXR) signaling pathway (AID 743217; active = well fitted inhibition curve with a large enough effect in the signal ratio in the repeat runs, not every such curve was filed as active; the % refers to the signal ratio; note: % is set by controls: 0 for no effect and ±100 for the full control effect). In a few lines: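 Antagonist mode: chenodeoxycholic acid at 50 uM final stimulates a UAS-driven beta-lactamase reporter in HEK 293T FXR-bla cells during 16 h, 37C compound exposure. Read-out is FRET substrate fluorescence after 2 h at room temperature.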
Bile acid receptor (Homo sapiens), sequence (Q96RI1 whole entry, looked up): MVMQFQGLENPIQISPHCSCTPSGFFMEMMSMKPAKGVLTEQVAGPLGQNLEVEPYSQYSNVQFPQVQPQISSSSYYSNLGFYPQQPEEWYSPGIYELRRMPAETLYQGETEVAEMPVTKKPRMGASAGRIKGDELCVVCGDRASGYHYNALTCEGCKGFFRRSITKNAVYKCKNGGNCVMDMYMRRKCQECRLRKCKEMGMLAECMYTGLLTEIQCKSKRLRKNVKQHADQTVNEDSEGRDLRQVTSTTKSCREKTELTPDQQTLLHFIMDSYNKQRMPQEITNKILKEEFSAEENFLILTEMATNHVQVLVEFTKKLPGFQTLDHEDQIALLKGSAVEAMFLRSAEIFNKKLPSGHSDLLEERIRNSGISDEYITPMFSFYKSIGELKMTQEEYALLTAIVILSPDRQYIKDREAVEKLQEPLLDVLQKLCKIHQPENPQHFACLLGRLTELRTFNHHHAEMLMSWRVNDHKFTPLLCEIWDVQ

Vitamin D3 receptor (Homo sapiens), sequence (P11473 whole entry, looked up): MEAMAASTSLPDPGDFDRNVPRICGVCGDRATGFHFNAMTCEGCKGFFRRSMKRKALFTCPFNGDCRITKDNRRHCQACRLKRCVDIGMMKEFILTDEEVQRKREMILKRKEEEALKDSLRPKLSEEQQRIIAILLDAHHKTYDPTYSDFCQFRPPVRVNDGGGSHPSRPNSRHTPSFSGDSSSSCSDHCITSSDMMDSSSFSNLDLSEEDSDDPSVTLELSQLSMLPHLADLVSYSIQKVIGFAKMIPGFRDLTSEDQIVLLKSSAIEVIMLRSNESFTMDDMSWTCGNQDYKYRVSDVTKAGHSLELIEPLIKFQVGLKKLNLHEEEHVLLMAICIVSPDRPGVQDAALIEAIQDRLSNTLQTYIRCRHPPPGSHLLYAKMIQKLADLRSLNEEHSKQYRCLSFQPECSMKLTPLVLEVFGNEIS
Peroxisome proliferator-activated receptor delta (Homo sapiens), sequence (Q03181 whole entry, looked up): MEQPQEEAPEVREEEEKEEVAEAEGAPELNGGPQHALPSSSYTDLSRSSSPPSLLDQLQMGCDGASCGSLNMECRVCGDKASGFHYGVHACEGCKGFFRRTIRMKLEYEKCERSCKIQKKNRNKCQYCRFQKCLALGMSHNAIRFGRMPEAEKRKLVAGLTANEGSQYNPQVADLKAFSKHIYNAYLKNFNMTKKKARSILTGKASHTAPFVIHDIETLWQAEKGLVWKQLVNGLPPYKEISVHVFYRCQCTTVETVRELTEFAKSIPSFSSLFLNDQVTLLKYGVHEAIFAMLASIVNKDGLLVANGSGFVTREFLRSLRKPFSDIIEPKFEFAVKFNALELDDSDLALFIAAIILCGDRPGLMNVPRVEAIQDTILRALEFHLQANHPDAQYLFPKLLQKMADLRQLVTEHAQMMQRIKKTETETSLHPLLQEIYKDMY
Retinoic acid receptor RXR-alpha (Homo sapiens), sequence (P19793 whole entry, looked up): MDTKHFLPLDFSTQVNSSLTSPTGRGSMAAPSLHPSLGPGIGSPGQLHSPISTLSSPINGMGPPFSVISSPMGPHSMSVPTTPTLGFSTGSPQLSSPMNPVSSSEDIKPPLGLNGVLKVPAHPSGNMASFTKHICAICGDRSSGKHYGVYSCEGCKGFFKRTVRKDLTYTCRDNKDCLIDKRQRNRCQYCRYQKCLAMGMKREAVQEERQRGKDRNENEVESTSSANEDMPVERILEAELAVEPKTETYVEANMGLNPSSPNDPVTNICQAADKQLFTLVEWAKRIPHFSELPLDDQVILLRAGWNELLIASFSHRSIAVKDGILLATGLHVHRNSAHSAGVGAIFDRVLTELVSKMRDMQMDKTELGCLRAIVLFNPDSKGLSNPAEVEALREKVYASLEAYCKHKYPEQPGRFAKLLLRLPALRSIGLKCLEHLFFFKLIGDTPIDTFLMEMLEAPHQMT

Regarding `O=C1NCCN1CCN1CCC(c2cn(-c3ccc(F)cc3)c3ccc(Cl)cc23)CC1`, the Potency in experiment [1] was 23.7 µM (active); in experiment [2], 23.7 µM (active); in [3] it was 23.7 µM (active); in experiment [4], 33.5 µM (active); in experiment [5], 11.9 µM (active); in experiment [6] it was 16.9 µM (active). Moreover, the Potency in experiment [9] is 26.6 µM (active); in [10], 21.3 µM (active). Moreover, the Potency result in [7] and in experiment [8] was “inactive” each time.

`CNC(=S)NN`: the Potency is 12.3 µM (active) in [1], 11 µM (active) in experiment [2] and 17.4 µM (active) in [11]. The Potency result in experiment [3], in [7], in experiment [8], in [12] and in experiment [13] was “inactive” each time.

For the molecule `CC(NCCC(c1ccccc1)c1ccccc1)c1ccccc1` (stereo not drawn), the Potency is 29.8 µM (active) in experiment [1], 8.41 µM (active) in [2], 23.7 µM (active) in experiment [3] and 29.8 µM (active) in experiment [9]. For the same molecule, the Potency result in [14], in [4], in experiment [15], in experiment [7], in [8] and in experiment [13] was “inactive” throughout.

In the case of `O=C(O)CC(=O)O`, the Potency entry in [1], in experiment [2], in experiment [17], in experiment [3], in experiment [4] and in experiment [15] was “inactive” each time. The Potency result in experiment [11], in experiment [6], in experiment [7], in [8], in experiment [12] and in [18] was “inactive” each time. Moreover, the Potency entry in [19] and in [10] was “inactive” throughout. Further, the molecule was called inactive in experiment [16].

Take `N[C@@H](CSSC[C@H](N)C(=O)O)C(=O)O`: the activation in experiment [16] is -7.58% [at 0.55 µM]; in experiment [14] it was -0.652% [at 0.55 µM]; in [7] it was -7.2% [at 0.628 µM]. Moreover, in experiment [20], the activity change, negative = inhibition was 8.01% [at 0.55 µM]. In addition, the viability change, negative = cytotoxic in experiment [3] was -3.16% [at 0.55 µM]; in experiment [6], 6.19% [at 0.628 µM]; in [13] it was 3.93% [at 0.29 µM]. Besides, the activity change, negative = cytotoxicity in experiment [4] is 5.98% [at 0.55 µM]; in experiment [8], 2.61% [at 0.628 µM]; in experiment [10] it was -20.1% [at 0.29 µM].

On to `C=CC(=O)OCCC#N`, for which the Potency entry in experiment [1], in [2], in experiment [17], in [20], in experiment [3] and in [14] was “inactive” each time. The Potency entry in [4], in experiment [15], in experiment [11], in [5], in experiment [7] and in experiment [8] was “inactive” each time. Also, the Potency entry in experiment [13] and in [10] was “inactive” throughout.

For the molecule `CC(CN(C)C)CN1c2ccccc2CCc2ccccc21` (stereo not drawn), the Potency in experiment [1] was 26.6 µM (active); in experiment [2], 29.8 µM (active); in [3], 8.41 µM (active); in experiment [10], 9.52 µM (active). In addition, the Potency entry in [17], in [20], in experiment [14], in experiment [15], in [11] and in experiment [7] was “inactive” each time. Moreover, the Potency result in experiment [8] and in [12] was “inactive” each time.

As to `CCN(CC)CCOC(=O)C1(C2CCCCC2)CCCCC1`, the outcome in experiment [16] was inactive. Further, the Potency entry in experiment [2], in [3], in experiment [4], in [15], in [11] and in experiment [6] was “inactive” in each case. The Potency result in experiment [7] and in experiment [8] was “inactive” in each case. The Potency in experiment [10] was 12 µM (active).

With `CCCCCCCC/C=C\CCCCCCCC(=O)N(C)CC(=O)O`, the Potency in experiment [1] is 38.9 µM (active); in experiment [2], 12.3 µM (active); in experiment [3], 38.9 µM (active); in experiment [4], 54.9 µM (active); in [5], 49 µM (active); in experiment [8] it was 54.9 µM (active). Besides, in [13], the Potency is 30.9 µM (active). Further, the Potency result in experiment [7] and in [9] was “inactive” in each case.
